# Assay results published in PubChem BioAssay.
# “And” between values parts separate entries of the source, which are not always exact repeats. Equal entries are not always repeated. The source made the active and inactive calls. Rule as the data show it, unless noted: active = parasite load remaining mostly below about 12% (no sharp cut-off); inactive = mostly above about 10%.
# Key:
# [1] = liver-stage malaria parasite growth inhibition, primary screen, cell-based, HepG2, luciferase luminescence, HepG2 viability (AID 624349);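 also: 100% = mean of DMSO negative control wells on the same plate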; details: P. berghei liver stage in HepG2, luciferase luminescence, concentration not given here; parasite load remaining: stronger effect = lower value; viability: measured here: HepG2 viability without parasites
# [2] = sensitizers of A549 cells to miR-34 induction, primary screen, imaging, A549 dox-inducible miR-34, nuclei and caspase counts (AID 1347080;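 active = compounds whose cell count with miR-34 switched on is under 0.7 times the count with it off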); details: A549 miR-34 inducible, Hoechst nuclei count, 48 h
# [3] = inhibitors of Cryptococcus chitosan production, flow cytometry, Cibacron Brilliant Red staining (AID 1347148; call rule not given here;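 also: compound exposure lasted three days at 37 degrees C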); details: Cryptococcus neoformans chitosan, stronger effect = lower value; at 10 µM unless noted
# [4] = hESC survival regulators, cell-based (AID 493140; call rule not given here;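 also: cells exposed to compounds for four days before counting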); details: human embryonic stem cell survival screen; stronger effect = higher value
# [5] = modifiers of HSF1 nuclear foci, imaging, Selleck Cancer Library (AID 1347162; in the data active = plate-normalised HSF1 focus index below about 0.46); details: human cells, at 10 µM; SSMD: measured here: HSF1 foci SSMD mean; cell count: measured here: cell number; plate-normalised HSF1 focus index: stronger effect = lower value
# [6] = stronger effect = lower value, cell number ratio, induced over uninduced
# [7] = measured here: relative caspase fold change +Dox/-Dox
# [8] = measured here: total cells with miR-34 induction, stronger effect = lower value
# [9] = measured here: total cells without miR-34 induction
smiles,measurement,setting,value
CCC(C)N1CCC2(CC1)N=c1c(c3c4c5c(C)c(O)c3c(O)c1=NC(=O)/C(C)=C/C=C/[C@H](C)[C@H](O)[C@@H](C)[C@@H](O)[C@@H](C)[C@H](OC(C)=O)[C@H](C)[C@@H](OC)/C=C/O[C@@](C)(O5)C4=O)N2 (stereo partly drawn),parasite load remaining,[1],81.4% (inactive)
same,viability,[1],74.8%
same,fold change,[2]; [6],0.966 (inactive)
same,fold change,[2]; [7],0.766
same,cell count,[2]; [8],8510
same,cell count,[2]; [9],8810
C=C(C)[C@H]1CC[C@@]2(C(=O)O)CC[C@@]3(C)[C@@H](CC[C@H]4[C@]5(C)CC[C@@H](O)C(C)(C)[C@H]5CC[C@@]43C)[C@H]12,fold fluorescence,[3],3.34 [at 109.5 µM] (inactive)
CN(C)c1ccc(O)c2c1CC1CC3[C@@H](N(C)C)C(=O)C(C(N)=O)=C(O)[C@]3(O)C(=O)C1=C2O (stereo partly drawn),parasite load remaining,[1],53.7% (inactive)
same,viability,[1],42.6%
same,fold change,[2]; [6],0.679 (active)
same,fold change,[2]; [7],1.3
same,cell count,[2]; [8],3880
same,cell count,[2]; [9],5720
O=C(O)C1(O)C[C@H](O)C(O)[C@@H](O)C1 (stereo partly drawn),parasite load remaining,[1],88.4% (inactive)
same,viability,[1],72.5%
same,fold change,[2]; [6],0.922 (inactive)
same,fold change,[2]; [7],0.931
same,cell count,[2]; [8],8930
same,cell count,[2]; [9],9680
CC(C)(CO)C(O)C(=O)NCCC(=O)O (stereo not drawn),parasite load remaining,[1],190% (inactive)
same,viability,[1],105%
same,fold change,[2]; [6],0.839 (inactive)
same,fold change,[2]; [7],0.783
same,cell count,[2]; [8],8190
same,cell count,[2]; [9],9770
COC(C)(C)CCC[C@H](C)C/C=C/C(C)=C/C(=O)O,fold fluorescence,[3],5.1 (inactive)
CCCCC(C)(O)C/C=C/[C@H]1[C@H](CCCCCCC(=O)O)C(=O)C[C@@H]1O (stereo partly drawn),fold fluorescence,[3],3.98 (inactive)
O[C@H]1C=C2CCN3Cc4cc5c(cc4C(C23)[C@@H]1O)OCO5 (stereo partly drawn),fold fluorescence,[3],10.6 [at 174 µM] (inactive)
CCOC(=O)Oc1c(OC)cc(C(=O)O[C@@H]2C[C@@H]3CN4CCc5c([nH]c6cc(OC)ccc56)[C@H]4C[C@@H]3[C@H](C(=O)OC)[C@H]2OC)cc1OC,parasite load remaining,[1],-14.9% (active)
same,viability,[1],98.5%
same,fold change,[2]; [6],0.795 (inactive)
same,fold change,[2]; [7],2.41
same,cell count,[2]; [8],6440
same,cell count,[2]; [9],8100
C=CC[C@H]1/C=C(\C)C[C@@H](C)C[C@@H](OC)[C@@H]2O[C@](O)(C(=O)C(=O)N3CCCC[C@@H]3C(=O)O[C@@H](/C(C)=C/[C@H]3CC[C@H](O)[C@@H](OC)C3)[C@@H](C)[C@H](O)CC1=O)[C@@H](C)C[C@H]2OC,fold fluorescence,[3],13.5 [at 62.2 µM] (inactive)
CCOCCOCCOCCOCCOCCOCCOCCOCCOCCO (tested in a mixture with another compound),parasite load remaining,[1],30.7% (inactive)
same,viability,[1],102%
same,fold change,[2]; [6],0.959 (inactive)
same,fold change,[2]; [7],1.63
same,cell count,[2]; [8],11300
same,cell count,[2]; [9],11800
C/C=C/C/C=C/CCC(=O)[C@@H]1O[C@@H]1C(N)=O,fold fluorescence,[3],8.37 [at 223.9 µM] (inactive)
CC(C)(C)n1nc(Cc2cccc3ccccc23)c2c(N)ncnc21,parasite load remaining,[1],40.9% (inactive)
same,viability,[1],75%
same,fold change,[2]; [6],1.05 (inactive)
same,fold change,[2]; [7],1.15
same,cell count,[2]; [8],5260
same,cell count,[2]; [9],5010
CO[C@H]1C[C@H](O[C@H]2[C@H](C)[C@@H](OC3O[C@H](C)C[C@H](N(C)C)[C@H]3OC(C)=O)[C@@H](C)C[C@]3(CO3)C(=O)[C@H](C)[C@@H](OC(C)=O)[C@@H](C)[C@@H](C)OC(=O)[C@@H]2C)O[C@@H](C)[C@@H]1OC(C)=O (stereo partly drawn),parasite load remaining,[1],45.4% (inactive) and 43.2% (inactive)
same,viability,[1],71.3% and 92%
same,fold change,[2]; [6],0.885 (inactive)
same,fold change,[2]; [7],2.77
same,cell count,[2]; [8],11900
same,cell count,[2]; [9],13400
CC[N+]1(C)[C@@H]2CC[C@H]1CC(OC(=O)[C@H]1CCC(C(=O)OC3C[C@H]4CC[C@@H](C3)[N+]4(C)CC)(c3ccccc3)c3ccccc31)C2 (stereo partly drawn),parasite load remaining,[1],96.6% (inactive)
same,viability,[1],101%
same,fold change,[2]; [6],0.889 (inactive)
same,fold change,[2]; [7],1.08
same,cell count,[2]; [8],9010
same,cell count,[2]; [9],10100
CCCCOc1cc(C[C@H]2CNC(=O)N2)ccc1OC,fold fluorescence,[3],8.15 [at 179.6 µM] (inactive)
CC1OC(O[C@H]2/C=C/C=C/C=C/C=C/C=C/C=C/C=C/[C@H](C)[C@@H](O)[C@@H](C)[C@H](C)OC(=O)CC(O)CC(O)CCC(O)C(O)CC(O)CC3(O)C[C@H](O)C(C(=O)O)C(C2)O3)C(O)[C@H](N)C1O (stereo partly drawn),parasite load remaining,[1],85.7% (inactive) and 73.7% (inactive)
same,viability,[1],73.8% and 92.4%
same,fold change,[2]; [6],0.94 (inactive)
same,fold change,[2]; [7],0.836
same,cell count,[2]; [8],10800
same,cell count,[2]; [9],11500
COc1ccc(CCN(C)CCC[C@@](C#N)(c2cc(OC)c(OC)c(OC)c2)C(C)C)cc1OC,fold fluorescence,[3],4.22 [at 103.2 µM] (inactive)
C=C1CC[C@@H](O)C/C1=C/C=C1\CCC[C@]2(C)[C@@H]1CC[C@H]2[C@@H](C)CCCC(C)(C)O,fold fluorescence,[3],5.68 (inactive)
O=C(O)CCC/C=C\C[C@H]1[C@H](/C=C/[C@H](O)COc2cccc(Cl)c2)[C@@H](O)C[C@H]1O,fold fluorescence,[3],4.34 (inactive)
CCOC(=O)C1=C(C)NC(=S)N[C@H]1c1cccc(O)c1,fold fluorescence,[3],3.63 [at 171 µM] (inactive)
COc1c2ccoc2nc2c(OC)c(OC[C@@H](O)C(C)(C)O)ccc12,parasite load remaining,[1],153% (inactive)
same,viability,[1],90.5%
same,fold change,[2]; [6],0.816 (inactive)
same,fold change,[2]; [7],1.39
same,cell count,[2]; [8],8040
same,cell count,[2]; [9],9850
CCC(NC(C)C)C(O)c1ccc(O)c2[nH]c(=O)ccc12 (stereo not drawn),parasite load remaining,[1],40.1% (inactive)
same,viability,[1],98.2%
same,fold change,[2]; [6],0.908 (inactive)
same,fold change,[2]; [7],1.47
same,cell count,[2]; [8],11700
same,cell count,[2]; [9],12900
CC/C=C\C/C=C\C/C=C\C/C=C\C/C=C\CCCC(=O)OCC,parasite load remaining,[1],31% (inactive)
same,viability,[1],94%
same,fold change,[2]; [6],1.01 (inactive)
same,fold change,[2]; [7],1.98
same,cell count,[2]; [8],11500
same,cell count,[2]; [9],11400
CCC(=O)O[C@H]1CCC2C3CCc4cc(O)ccc4C3CC[C@@]21C (stereo partly drawn),parasite load remaining,[1],105% (inactive) and 44.5% (inactive)
same,viability,[1],66.4% and 92.8%
same,fold change,[2]; [6],0.912 (inactive)
same,fold change,[2]; [7],2.49
same,cell count,[2]; [8],10500
same,cell count,[2]; [9],11500
COC(=O)[C@@H]1CC(=O)O[C@H](C)C/C=C/C=C/[C@H](O)[C@H](C)C[C@H](CC=O)[C@H](OC2O[C@H](C)[C@@H](OC3C[C@@](C)(O)[C@@H](OC(=O)CC(C)C)[C@H](C)O3)[C@H](N(C)C)[C@H]2O)[C@H]1OC (stereo partly drawn),parasite load remaining,[1],340% (inactive)
same,viability,[1],138%
same,fold change,[2]; [6],0.948 (inactive)
same,fold change,[2]; [7],3.35
same,cell count,[2]; [8],11900
same,cell count,[2]; [9],12600
CNS(=O)(=O)c1ccc(NC(=O)c2ccccc2C(=O)O)cc1 (tested in a mixture with another compound),parasite load remaining,[1],59.7% (inactive)
same,viability,[1],106%
same,fold change,[2]; [6],0.903 (inactive)
same,fold change,[2]; [7],3.2
same,cell count,[2]; [8],11500
same,cell count,[2]; [9],12700
CN(C)C[C@H](O)Cn1c2ccc(Br)cc2c2cc(Br)ccc21,fold fluorescence,[3],6.53 [at 117.3 µM] (inactive)
CC(C)(C)NCC(O)COc1cccc2c1CC(O)C(O)C2 (stereo not drawn),parasite load remaining,[1],84.5% (inactive)
same,viability,[1],104%
same,fold change,[2]; [6],0.89 (inactive)
same,fold change,[2]; [7],1.39
same,cell count,[2]; [8],8980
same,cell count,[2]; [9],10100
Nc1ncnc2c1ncn2C1O[C@H](CO)[C@@H](O)[C@@H]1O (stereo partly drawn),parasite load remaining,[1],68.6% (inactive)
same,viability,[1],95.5%
same,fold change,[2]; [6],0.85 (inactive)
same,fold change,[2]; [7],1.24
same,cell count,[2]; [8],7580
same,cell count,[2]; [9],8920
O=C(NC[C@H]1CCCCN1)c1cc(OCC(F)(F)F)ccc1OCC(F)(F)F,fold fluorescence,[3],6.98 [at 120.7 µM] (inactive)
CCCCC/C=C\C=C\[C@@H](O)CCCCCCCC(=O)O,survival,[4],108 (inactive)
same,fold fluorescence,[3],5.71 [at 1 µM] (inactive)
CCCCC/C=C\C/C=C\C/C=C\C/C=C\CCCC(=O)O[C@@H](COCCCCCCCCCCCCCCCC)COP(=O)([O-])OCC[N+](C)(C)C,fold fluorescence,[3],5.54 (inactive)
CO[C@H]1/C=C\C=C(/C)C(=O)NC2=CC(=O)C(NCCN(C)C)=C(C[C@@H](C)C[C@H](OC)[C@H](O)[C@@H](C)/C=C(\C)[C@@H]1OC(N)=O)C2=O,SSMD,[5],3.16
same,cell count,[5],7300
same,plate-normalised HSF1 focus index,[5],1.12 (inactive)
CCCCCc1ccc(/C=C/[C@H](O)[C@@H](CO)NC)cc1,SSMD,[5],1.63
same,cell count,[5],6120
same,plate-normalised HSF1 focus index,[5],1.1 (inactive)
Nc1ncnc2c1c(I)cn2C1OC(CO)C(O)C1O (stereo not drawn),survival,[4],7.5 (inactive)
same,fold fluorescence,[3],3.83 [at 127.5 µM] (inactive)
O=C(O)c1ccc(-c2c3nc(c(-c4ccc(C(=O)O)cc4)c4ccc([n-]4)c(-c4ccc(C(=O)O)cc4)c4nc(c(-c5ccc(C(=O)O)cc5)c5ccc2[n-]5)C=C4)C=C3)cc1.[Mn+3],fold fluorescence,[3],4.93 [at 57 µM] (inactive)
